Source: PubChem (Sanford-Burnham Center for Chemical Genomics)
Sampled rows, rich in hits. Any-hit rate of the full collection: about 3%.
SENP6 inh: SENP6 protease inhibition. Recombinant SENP6 catalytic domain, aminoluciferin luminescence. Q9GZR1. inhibition, % at 10 µM. hit rate 1.8% among 330,000;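 active = inhibition above about 50% at the single tested dose, limit read from the data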
Target sequence (Q9GZR1 628-1112 limits assumed): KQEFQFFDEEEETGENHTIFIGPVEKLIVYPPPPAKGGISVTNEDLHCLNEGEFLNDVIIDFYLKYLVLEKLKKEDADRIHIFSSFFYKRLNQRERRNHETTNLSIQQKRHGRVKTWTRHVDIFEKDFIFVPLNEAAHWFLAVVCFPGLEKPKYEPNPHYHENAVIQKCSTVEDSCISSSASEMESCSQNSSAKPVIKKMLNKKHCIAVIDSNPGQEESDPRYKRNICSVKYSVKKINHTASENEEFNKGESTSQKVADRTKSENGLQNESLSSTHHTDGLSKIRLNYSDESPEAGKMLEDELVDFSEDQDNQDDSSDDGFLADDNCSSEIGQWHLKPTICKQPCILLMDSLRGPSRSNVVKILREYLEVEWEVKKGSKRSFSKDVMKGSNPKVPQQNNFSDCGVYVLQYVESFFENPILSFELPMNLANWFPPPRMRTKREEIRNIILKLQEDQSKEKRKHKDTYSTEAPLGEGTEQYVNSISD
SENP7 inh: blocks the human protease SENP7; Q9BQF6; recombinant SENP7, Z-RLRGG-aminoluciferin luminescence, 40 min; inhibition, % at 5 µM; hit rate 1.5% among 330,000; AID 434973;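 active = inhibition above about 50% at the single test dose, limit read from the data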
SENP8 block-1: SENP8 protease inhibition. purified SENP8, Z-RLRGG-aminoluciferin cleavage, luminescence. inhibition, % at 10 µM. hit rate 1.2% among 330,000. AID 2540; in the data active = inhibition above about 50%
PPC-1+TRAIL kill: PPC-1 cancer cell killing with TRAIL present; PPC-1 cells + TRAIL, ATPLite viability luminescence; hit rate 0.41% among 220,000; cell killing (% activity), % at 4 µM or 5 µM;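 active = cell killing above 50% in the first pass at 4 µM, then a duplicate retest at 5 µM averaging 50% or more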
TRAIL sens C8: sensitizes caspase-8 expressing cells to TRAIL; NB7+C8 cells + TRAIL, ATPlite viability luminescence; inhibition (viability loss, TRAIL sensitization), % at 10 µM; hit rate 1% among 360,000; AID 624354;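 active = compounds causing at least 50% loss of cell viability in the single-dose screen, relative to plate controls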
SENP8 block-2: SENP8 (human) protease inhibition. Q96LD8. recombinant SENP8, Nedd8 substrate fluorescence. inhibition, % at 20 µM. hit rate 0.64% among 360,000. AID 602440; in the data active = inhibition mostly above about 40%, no sharp cut-off; inactive = mostly below about 27%
Hits are given with their value; . = inactive; / = not tested or not shown.

SMILES	SENP6 inh	SENP7 inh	SENP8 block-1	PPC-1+TRAIL kill	TRAIL sens C8	SENP8 block-2
COC(=O)C(O)(c1c[nH]c2ccccc12)C(F)(F)F (centres undefined)	.	.	.	.	.	.
NS(=O)(=O)c1nc[nH]c1[N+](=O)[O-]	/	/	/	/	.	.
Cc1ccccc1CN1Cc2cnnn2-c2ccccc2C1C#N (centres undefined)	/	/	/	/	49.5	.
Cc1ccc(NC(=O)CN2C(=O)CN=C(c3ccccc3)c3cc(Cl)ccc32)cc1	.	.	.	.	57.0	.
CC[C@@H]1c2ccccc2[C@@H]2CC[C@H]1N2c1ccccc1	/	/	/	/	.	.
CCCCCN1C(=O)c2ccccc2[C@@]2(C(=O)OCC)Cc3cc(OC)ccc3[C@@H]12	/	/	/	/	58.9	.
CCOC(=O)[C@]12Cc3cc(OC)ccc3[C@H]1N(C1CCCCC1)C(=O)c1cc(OC)ccc12	/	/	/	/	75.7	.
CCn1nc(/C=C/c2ccccc2)nc2c(=O)n(C)c(=O)nc1-2	88.8	96.2	96.2	.	.	72.8
Oc1ccc(-[n+]2c(-c3ccccc3)cc(-c3ccccc3)cc2-c2ccccc2)cc1	.	.	.	/	64.8	.
O=C1c2ccccc2-n2nnc(-c3ccccc3)c2C2c3ccccc3CCN12 (centres undefined)	/	/	/	/	.	.
COc1c(C=C2C(=O)NC(=O)NC2=O)c(CCN(C)C(=O)c2ccccc2)cc2c1OCO2	.	.	.	/	.	44.1
CC(=O)NCC(=O)Nc1ccc(Br)cc1C(=O)c1ccccc1	.	.	.	.	.	.
COC(=O)C12OCC34C(CC5C(C)=C(O)C(=O)CC5(C)C3C(O)C1O)OC(=O)C(OC(=O)/C=C(\C)C(C)C)C24 (centres undefined)	/	/	/	/	57.7	.
O=C1NC(=O)N(Cc2ccc(F)cc2)C(=O)/C1=C\c1ccc([N+](=O)[O-])s1	.	.	.	.	.	50.4
CC(=O)OC1C(O)C(C)OC(OC2C(OC(=O)C3CCC4C(C3)OC3(CC(OC(=O)/C=C/c5ccccc5)C(C)CO3)C43CO3)OC(C)C(O)C2OC(C)=O)C1O (centres undefined)	/	/	/	/	63.7	.
CC(=O)OC(C)(C)/C=C/C(=O)[C@](C)(O)[C@H]1[C@H](O)C[C@@]2(C)[C@@H]3CC=C4[C@H](C[C@H](O)C(=O)C4(C)C)[C@]3(C)C(=O)C[C@]12C	/	/	/	50.1	.	.
O=C1NC(=O)C(=Cc2ccc(N3CCN(C(=O)c4ccccc4)CC3)c([N+](=O)[O-])c2)C(=O)N1	.	.	.	.	.	41.0
CN1CCN(c2ccc([N+](=O)[O-])c(N3CCCCC3)c2)CC1	.	.	.	.	.	.
C[C@@H]1O[C@@H](O[C@@H]2C=C3CC[C@@H]4C(CC[C@]5(C)[C@@H](c6ccc(=O)oc6)CC[C@]45O)[C@@]3(C)CC2)[C@H](O)[C@H](O)[C@H]1O (some centres undefined)	.	.	.	/	75.8	.
CC(C)[C@H]1C(=O)O[C@H](C(C)C)C(=O)N(C)[C@@H](C(C)C)C(=O)O[C@H](C(C)C)C(=O)N(C)[C@@H](C(C)C)C(=O)O[C@H](C(C)C)C(=O)N1C	.	.	.	.	52.9	.
CC(=O)OC1CC(OC2C(O)CC(OC3C(O)CC(OC4CCC5(C)C(CCC6C5CCC5(C)C(C7=CC(=O)OC7)CCC65O)C4)OC3C)OC2C)OC(C)C1OC1OC(CO)C(O)C(O)C1O (centres undefined)	/	/	/	/	65.8	.
CC(C)CCn1c(=O)c(C(=O)Nc2ccccc2S(N)(=O)=O)c(O)c2ccccc21	.	.	.	.	52.5	.
CCC(C)C1NC(=O)C(NC(=O)C(CC(C)C)N(C)C(=O)C2CCCN2C(=O)C(C)O)C(C)OC(=O)C(Cc2ccc(OC)cc2)N(C)C(=O)C2CCCN2C(=O)C(CC(C)C)NC(=O)[C@H](C)C(=O)[C@H](C(C)C)OC(=O)CC1O (some centres undefined)	/	/	/	/	81.9	.
Nc1c(C(=O)OC2CCCCC2)c2nc3ccccc3nc2n1CC1CCCO1 (centres undefined)	.	.	.	.	.	.
C=CCn1c(O)c(C(C)=NCCN2CCN(C(=S)NC)CC2)c(=O)[nH]c1=O	.	.	.	.	.	.
SMILES	SENP6 inh	SENP7 inh	SENP8 block-1	PPC-1+TRAIL kill	TRAIL sens C8	SENP8 block-2
CC(=O)C1CCC2(O)C3CCC4=CC(=O)CCC4(C)C3CCC12C (centres undefined)	/	/	/	/	.	.
COc1cc(CN2CC=C(c3ccc(F)cc3)CC2)cc(OC)c1	.	.	.	/	.	.
CCOc1ccc2nc(N=Nc3c(O)[nH]c(=O)[nH]c3=O)sc2c1	.	.	.	.	.	44.9
NCCc1cc(O)c(O)cc1O	/	/	/	/	.	36.0
NC(=O)c1cc(N2CC2)c([N+](=O)[O-])cc1[N+](=O)[O-]	.	.	.	/	.	.
COc1ccc(CN2CCNCC2)cc1	.	.	.	/	.	.
COc1cc2[nH]c(=O)n(-c3ccccc3)c(=O)c2cc1OC	.	.	.	.	.	.
O=[N+]([O-])/C=C/c1c(Cl)cccc1Cl	/	/	/	/	71.5	.
CCC(=O)c1ccc(OC)c(OC)c1	.	.	.	.	.	.
Cn1c(O)c(C=NCCCCCCCCCCC(=O)O)c(=O)n(C)c1=O	.	.	.	.	.	.
CCCCN1C(=O)C(C2c3ccccc3C(=O)N2Cc2ccccc2)C(=O)NC1=S (centres undefined)	.	.	.	.	.	.
CCn1c(O)c(/C(C)=N/N2CCCCC2c2cccnc2)c(=O)[nH]c1=S (centres undefined)	.	.	.	.	.	.
CCOC(=O)[C@]12Cc3cc(C)ccc3[C@H]1N(C1CCCCC1)C(=O)c1cc(OC)ccc12	/	/	/	/	95.8	.
CCCCn1c(=O)c(C(=O)Nc2ccccc2C)c(O)c2ccccc21	.	.	.	/	.	.
CCC1([N+](=O)[O-])COP(=O)(NCc2cccnc2)OC1 (centres undefined)	/	/	/	/	.	.
CC[n+]1c(-c2ccccc2)c2cc(N)ccc2c2ccc(N)cc21	/	/	/	/	.	96.9
O=[N+]([O-])c1ccc(NC2CCCC2)c2ccncc12	.	.	.	/	.	47.1
CC(=O)OC(C)(C)/C=C/C(=O)C(C)(O)C1[C@H](O)C[C@@]2(C)C3CC=C4C(CC[C@@H](O)C4(C)C)[C@]3(CO)C(=O)C[C@]12C (some centres undefined)	.	.	.	/	53.1	.
N#CC1=C(N)Oc2c(c(=O)sc3ccccc23)C1c1cccnc1 (centres undefined)	.	.	.	.	.	.
